{"source": "paper PMC12136788", "binders": {"B1": {"name": "chr1:89346535:89346536:+_ENSMUSG00000048000_ENSMUST00000174671|mus_hu|FALSE|FALSE (ssRNA)", "RNA": "GGGAGUUCUACAGUCCGACGAUCAGCUGCCUCUUAAACGAGACAAAUUUUCAGCAGAAGGGCCCAAAACAAAAUGGUCCUAGUCCUCUGAAGUAAAAAUAUUUAUGGGAAAAAUCAGUUUUUGUAAGAAAGAAAAAUUAAGAACAACAGAGGAUUGAGCAUCA"}, "B2": {"name": "chr1:89346535:89346536:+_ENSMUSG00000048000_ENSMUST00000174671|mus_mus|motif|central (ssRNA)", "RNA": "GGGAGUUCUACAGUCCGACGAUCAAGAUGCCUCUUAAACGAGACAAAUUUUCACAUAAGGGCCCAAAACAAACUGGUCCGGGUCCUUGAAGUAAAAAUAUUUAUGGGAGGAGGGGAGAUCAGUUUUUAUAUGAAAGGAAAAUUCAACAGAGGAUUGAGCAUCA"}, "B3": {"name": "chr1:89346535:89346536:+_ENSMUSG00000048000_ENSMUST00000174671|mus_hu|motif|central (ssRNA)", "RNA": "B1 RNA with U80G, A81G"}, "B4": {"name": "chr2:42509997:42509998:+_ENSG00000143924_ENST00000318522|hu_mus|hu_hu_hu_mus_True|78_78 (ssRNA)", "RNA": "GGGAGUUCUACAGUCCGACGAUCUCGCUGAGUCCUCUCCUCAUAAUUAAACAGGACUACUACUGAUGCGAUAAAAUAAACUAUCUCCCCUGUGGGAAGCAGGUAUACAUUCGCUCUACAGUCCUUUCCUCGAUAACCGUAUACCAACAGAGGAUUGAGCAUCA"}, "B5": {"name": "chr10:13251168:13251169:-_ENSMUSG00000019809_ENSMUST00000019945|mus_hu|FALSE|FALSE (ssRNA)", "RNA": "GGGAGUUCUACAGUCCGACGAUCAGCCAUAUUGUCUAGAAGUCUACUAAAACCUCGGUUUAAACAGGUAUUCAAAACUGUACUAAAAUCUGGGCUUUCCAACAUGUCUCUAGUUUCAUUGAGAAGUUUAAUAGUGGUAAUGUCCAACAGAGGAUUGAGCAUCA"}, "B6": {"name": "chr16:732453:732454:+_ENSG00000103266_ENST00000219548|hu_mus|FALSE|FALSE (ssRNA)", "RNA": "GGGAGUUCUACAGUCCGACGAUCUGCCAGGCAGGACAUGGGGCCUCAAUAGUCCUCUACCCAGCCGUUCUCAGAGAUGAAAGCGUCAAUGACUUCCUUCAUGGCCAAGUUGGGGAUGAGCUGUUCCUGGGUCAGAGGGCUCCGCAACAGAGGAUUGAGCAUCA"}, "B7": {"name": "chr9:95013113:95013114:-_ENSG00000196305_ENST00000443024|hu_hu|hu_hu_hu_mus_False|1_88 (ssRNA)", "RNA": "GGGAGUUCUACAGUCCGACGAUCCUCAGUCAGAAAGGGCGUGUAAGGAGCCAUAAGUCUGCACAGAGAAAGCAGGACACUGAACAGUGUCUCCAGAGCCAUGACACAGUCUUCCACCCCACUCUCACCCUUUAACCUUCUGCGCAACAGAGGAUUGAGCAUCA"}, "B8": {"name": "chr11:94154035:94154036:-_ENSMUSG00000020863_ENSMUST00000107820|mus_mus|FALSE|FALSE (ssRNA)", "RNA": "GGGAGUUCUACAGUCCGACGAUCAAUAGUUAAGUUUUAAAGCAUAUGUUUCUGCCAAUGUACCAACACAAGAUGGACUUAAUACCAAAAAGAAAAAAAAAACAGUUCAACCUUUUUAUUAAAAAAAAAAAGAAAAAGAAAAAGCAACAGAGGAUUGAGCAUCA"}, "B9": {"name": "chr7:135612270:135612271:-_ENSG00000105887_ENST00000393085|hu_mus|hu_hu_hu_mus_False|1_58 (ssRNA)", "RNA": "GGGAGUUCUACAGUCCGACGAUCGUUUUUUUCUGAGAUGUUAAAUAGUACUUCAGUGGAAAACAAAACUUAACCUUUCGCUAAUGCGUGUUGUACCAAAAGCAGACAUUUUAGCUUCAUUUAUUCAAAAAUAUUAAGAACAUUCAACAGAGGAUUGAGCAUCA"}, "B10": {"name": "chr16:30313237:30313238:-_ENSMUSG00000022533_ENSMUST00000100013|mus_hu|FALSE|FALSE (ssRNA)", "RNA": "GGGAGUUCUACAGUCCGACGAUCCAACCCUGAGGGAGACACACAUUAAAAAUCUUGUUAUUUAUUUAAAAAGUUAAAAAGUUACAUAUCAUUAUUUAACAAUUACUUUCCCAGACAUUUCUGUCCUUUAAGUAUGUGCAUAAACAACAGAGGAUUGAGCAUCA"}, "B11": {"name": "chr7:135612270:135612271:-_ENSG00000105887_ENST00000393085|hu_mus|hu_hu_hu_mus_False|28_38 (ssRNA)", "RNA": "GGGAGUUCUACAGUCCGACGAUCGUUUUUUUCUGAGAUGUUAAAUAGUACUUCAGUGGAAAACAAAACUUAACCUUUUAUUAAUGCGUGUUGUACCAGAAAGCAAACAUGGUUUUACAUUUAUUCAAAAAUAUUAACAUUAAGCAACAGAGGAUUGAGCAUCA"}, "B12": {"name": "chr7:135612270:135612271:-_ENSG00000105887_ENST00000393085|hu_mus|hu_hu_hu_mus_False|38_48 (ssRNA)", "RNA": "B11 RNA with G87A, U91A, C107A, A108U, G110U, G111U, U112A, U113G, U114C, A116U"}, "B13": {"name": "chr16:30313237:30313238:-_ENSMUSG00000022533_ENSMUST00000100013|mus_mus|FALSE|FALSE (ssRNA)", "RNA": "GGGAGUUCUACAGUCCGACGAUCAACAACCCUGAGGGAGACCCACAUUAAAAAAUCUUAUUUAUUUAAAAAGUUAAAAAGCUACAUAUCAUUAUUUAACAAUUACUUUACCAGACAUUUCUGUCCUUUAAGUAUGUGCAUAAACAACAGAGGAUUGAGCAUCA"}, "B14": {"name": "chr7:135612270:135612271:-_ENSG00000105887_ENST00000393085|hu_mus|hu_hu_hu_mus_False|28_58 (ssRNA)", "RNA": "B11 RNA with U78C, A79G, U80C, G98A, A101G, G102C, C103A, A104G, A106C"}, "B15": {"name": "chr9:56975896:56975897:+_ENSMUSG00000042557_ENSMUST00000167715|mus_hu|FALSE|FALSE (ssRNA)", "RNA": "GGGAGUUCUACAGUCCGACGAUCACAUCAAAGCAUAUUUCUUUUAAUAAAAAAUUGACAGUAUGUACAUUAUGUACAAAAAAACAAGUUAAAAUUGUGUGUGUGUGUGCGUGUGUGUGUCAGAGAGUAAAGCUGGUGGAUGGCCAACAGAGGAUUGAGCAUCA"}, "B16": {"name": "chr7:135612270:135612271:-_ENSG00000105887_ENST00000393085|hu_mus|hu_hu_hu_mus_False|28_108 (ssRNA)", "RNA": "GGGAGUUCUACAGUCCGACGAUCGUUUCUGAGAUGUAUGUUAAAUAGUACUUCAGUGGAAAACAAAACUUAACCUUUUAUUAAUGCGUGUUGUACCAAAAGCAGACCAUGGUUUUACAUUUAUUCAAAAAUAUUAACAUUAAGCAACAGAGGAUUGAGCAUCA"}, "B17": {"name": "chr7:135612270:135612271:-_ENSG00000105887_ENST00000393085|hu_mus|hu_hu_hu_mus_False|38_88 (ssRNA)", "RNA": "GGGAGUUCUACAGUCCGACGAUCGUUUUUUUCUGAGAUGUUAAAUAUUCAGUGGAGGGAAAACAAAACUUAACCUUUUAUUAAUGCGUGUUGUACCAGAAAGCAAAAUUUUAGCUUCAUUUAUUCAAAAAUAUUAACAUUAAGCAACAGAGGAUUGAGCAUCA"}, "B18": {"name": "chr1:58468927:58468928:-_ENSMUSG00000026034_ENSMUST00000148330|mus_mus|mus_mus_mus_hu_False|28_48 (ssRNA)", "RNA": "GGGAGUUCUACAGUCCGACGAUCAAUUACUGAAAAAGAUGUUCAUUACCUUAGCUAUGUACUUAAUGAACCAAAUUACCCAAACAACAUAAAAUGUGCAAUAUAAAAAGCUAUACAAUUUACAAAGCUGUACAAAAUAACUUACAACAGAGGAUUGAGCAUCA"}, "B19": {"name": "19477749_19479453_500_CDS_ENSMUSG00000028228_ENSMUST00000029885|mouse|control|control (ssRNA)", "RNA": "GGGAGUUCUACAGUCCGACGAUCUCUGGCUUCCAUUUCAAACAAUACCACUCUGUUAUCCUUUAUUUCUUCUGCUGAAAUCGUAAUACUCCCUUUCCCUGCAGGUUUGCCAUUUUUGAGCACCAGUGGUCGAGUUAGCUUCUUCAACAGAGGAUUGAGCAUCA"}, "B20": {"name": "chr2:9572718:9572719:+_ENSG00000119203_ENST00000238112|hu_mus|FALSE|FALSE (ssRNA)", "RNA": "GGGAGUUCUACAGUCCGACGAUCGACGUGGCCGGCAUGGUAACACCAGAACUUGAUUCCUGCAACUUCCUUAACUUCAUGAAAAUUGAUGGUUUCGAUUUUGUCCAUGCUUUCUUCCAAGUCUGUCUCAGUGUACAGCAUGUCCAACAGAGGAUUGAGCAUCA"}, "B21": {"name": "chr17:61655871:61655872:+_ENSG00000136485_ENST00000310827|hu_hu|FALSE|FALSE (ssRNA)", "RNA": "GGGAGUUCUACAGUCCGACGAUCGGUGGGGUAUGGGUGGUCAAAGGUGUUUCUGCAAAUAAACUCUGAACUCUCCUCAUCUAAACCAACAAGCUGAACCUUGUUGUUGUACUCCUCCACGAAGCUGCCCAGCGCCAAGCGAAACAACAGAGGAUUGAGCAUCA"}, "B22": {"name": "chr5:37680062:37680063:+_ENSMUSG00000029121_ENSMUST00000031004|mus_hu|mus_mus_mus_hu_False|1_18 (ssRNA)", "RNA": "GGGAGUUCUACAGUCCGACGAUCUUUGGGUGUAGCUGGUACCUCGUACACAGGACCGUCAUACAUGCCCCUGGAAACCCCUUGCAAUCCAAAAACCUUAUUCCUGAUUUUGACGCGCUGGUAGAGAUGCUCCGGGAAUGGCUUCAACAGAGGAUUGAGCAUCA"}}, "note": "Where a chain is given by its changes, count along the chain named. Whole data set: some 24,000 sequences, median “enrichment r” near 0.99, cut for the highest 2% near 3.7. Shown is part of a subset that was picked to be rich in the highest values."}
{"molecular_target": "T1, UNK ZnF1-3 (human, UniProt Q9C0B0 31-174)", "T1 sequence": "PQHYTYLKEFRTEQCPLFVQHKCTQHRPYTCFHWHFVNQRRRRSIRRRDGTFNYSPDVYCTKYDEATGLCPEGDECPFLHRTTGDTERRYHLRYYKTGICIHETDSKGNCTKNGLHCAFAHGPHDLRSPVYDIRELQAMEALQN", "experiment": "nsRBNS (natural sequence RNA bind-n-seq); RBNS binding buffer (assumed for nsRBNS): 25 mM Tris pH 7.5, 150 mM KCl, 3 mM MgCl2, 0.01% Triton X-100, 500 ug/ml BSA, 20 U/ml SUPERase-In, 4 C; UNK is unkempt and MSI1 is Musashi-1; names of the RNAs are library labels; protein concentration not given here; high values mean tight binding", "units": {"binding signal": "enrichment R"}}
{"binder": "B1", "binding signal": 14.4}
{"binder": "B2", "binding signal": 0.843}
{"binder": "B3", "binding signal": 10.8}
{"binder": "B4", "binding signal": 0.957}
{"binder": "B5", "binding signal": 1.27}
{"binder": "B6", "binding signal": 1.44}
{"binder": "B7", "binding signal": 1.12}
{"binder": "B8", "binding signal": 6.23}
{"binder": "B9", "binding signal": 0.611}
{"binder": "B10", "binding signal": 3.61}
{"binder": "B11", "binding signal": 0.956}
{"binder": "B12", "binding signal": 1.66}
{"binder": "B13", "binding signal": 4.91}
{"binder": "B14", "binding signal": 1.03}
{"binder": "B15", "binding signal": 5.76}
{"binder": "B16", "binding signal": 0.924}
{"binder": "B17", "binding signal": 4.08}
{"binder": "B18", "binding signal": 0.529}
{"binder": "B19", "binding signal": 0.645}
{"binder": "B20", "binding signal": 0.798}
{"binder": "B21", "binding signal": 1.21}
{"binder": "B22", "binding signal": 0.867}
